Activity change, negative = inhibition data for 84 molecules are collected here from PubChem BioAssay AID652057 (Broad Institute, 2013).

In all, about 1,400 compounds went through this assay and about 1,000 (71%) were called active. The rule behind the calls is not given here. So high a share suggests a set chosen from earlier hits. Only a sample is shown. Results with a measured potency or affinity are listed apart.

The experiment in a line: inhibitors of HIV Env-driven cell fusion, dose response, cherry-pick (AID 652057). Particulars: HeLa-JRFL Env/CEM21 cell fusion, luciferase; series mostly up to 35 µM.
`C[C@@H]1CN([C@H](C)CO)C(=O)c2c(c3ccccc3n2C)-c2ccccc2CO[C@@H]1CN(C)S(=O)(=O)c1cccc(F)c1`: the activity change, negative = inhibition entry was “inactive”.

As to `C[C@@H]1CN([C@@H](C)CO)C(=O)c2cccc(NC(=O)c3ccc(-c4nccs4)cc3)c2O[C@H]1CN(C)CC1CC1`, the activity change, negative = inhibition entry is “inactive”.

`CCn1ncc(C2=NOC(C(=O)Nc3ccc(C)cc3)C2)c1C` (centres undefined): the activity change, negative = inhibition entry was “inactive”.

As for `C[C@H]1CN([C@@H](C)CO)C(=O)Cc2cc(N(C)C)ccc2O[C@H]1CN(C)CC1CC1`, the activity change, negative = inhibition entry was “inactive”.

In the case of `Cc1ccc2c(c1)C(=C(C#N)C#N)CCN2`, the activity change, negative = inhibition entry is “inactive”.

For `O=C(Nc1ccc(N2CCN(C(=O)c3ccccc3)CC2)c(Cl)c1)c1cccnc1`, the activity change, negative = inhibition entry is “inactive”.

With `CCCNC(=O)C[C@@H]1C[C@@H]2c3cc(NC(=O)Cc4ccncc4)ccc3O[C@@H]2[C@@H](CO)O1`, the activity change, negative = inhibition entry was “inactive”.

`C[C@H](CO)N1C[C@H](C)[C@@H](CN(C)C(=O)NC2CCCCC2)Oc2c(cccc2N(C)C)C1=O`: the activity change, negative = inhibition entry was “inactive”.

For the molecule `CCCNC(=O)C[C@@H]1C[C@H]2c3cc(NC(=O)c4cccnc4)ccc3O[C@H]2[C@H](CO)O1`, the activity change, negative = inhibition result was “inactive”.

`C[C@@H]1CN([C@@H](C)CO)C(=O)c2cc(NC(=O)c3ccccc3)ccc2O[C@@H](C)CCCCO[C@H]1CN(C)Cc1ccc(C(=O)O)cc1`: the activity change, negative = inhibition entry was “inactive”.

For `C[C@@H]1CCCCO[C@H](CN(C)C)[C@H](C)CN([C@@H](C)CO)C(=O)c2cc(NS(=O)(=O)c3cn(C)cn3)ccc2O1`, the activity change, negative = inhibition result is “inactive”.

For `COc1ccc(CN(C)C[C@@H]2Oc3ccc(NC(=O)Nc4ccc(OC)cc4)cc3C(=O)N([C@H](C)CO)C[C@@H]2C)cc1`, the activity change, negative = inhibition result was “inactive”.

Regarding `CNC[C@H]1Oc2c(NC(=O)Nc3ccc(C(F)(F)F)cc3)cccc2C(=O)N([C@@H](C)CO)C[C@H]1C`, the activity change, negative = inhibition result is “inactive”.

On to `O=C(N[C@@H]1CC[C@H](CCNS(=O)(=O)c2ccc(F)cc2)O[C@@H]1CO)C1CC1`, for which the activity change, negative = inhibition entry was “inactive”.

As to `O=C(COC(=O)c1cc(S(=O)(=O)N2CCOCC2)ccc1O)NCc1ccc2c(c1)OCO2`, the activity change, negative = inhibition entry is “inactive”.

In the case of `CC(C)CNS(=O)(=O)c1ccc(CCC(=O)N2CCN(Cc3ccc4c(c3)OCO4)CC2)cc1`, the activity change, negative = inhibition result was “inactive”.

On to `C[C@H]1NC(=O)[C@@]2(C)[C@H](c3ccccc3)[C@H]3COc4ccccc4[C@@H]3N2C1=O`, for which the activity change, negative = inhibition result was “inactive”.

For `COCC(=O)N1C[C@@H](C)[C@H](OC)CN(C)C(=O)c2ccc(NC(=O)c3ccc(OC)cc3)cc2OC[C@@H]1C`, the activity change, negative = inhibition entry was “inactive”.

Regarding `Nc1c(S(=O)(=O)c2ccccc2)cnc2c(-c3ccc(F)cc3)cnn12`, the activity change, negative = inhibition entry is “inactive”.

Regarding `Cc1cc(Cl)ccc1OCC(=O)NNC(=O)C1CSC2(C)CCC(=O)N12` (centres undefined), the activity change, negative = inhibition entry was “inactive”.

As for `O=C(Nc1cccc(F)c1)c1cc(S(=O)(=O)N2CCC(C(=O)O)CC2)ccc1F`, the activity change, negative = inhibition entry is “inactive”.

`CCc1cc2c(NCc3ccco3)ncnc2s1`: the activity change, negative = inhibition entry is “inactive”.

Consider `Nc1ncn([C@H]2C[C@H](O)[C@@H](CO)O2)c(=O)n1`, for which the activity change, negative = inhibition entry was “inactive”.

Take `Nc1nc2c(ncn2[C@@H]2O[C@H](C(=O)NCC(c3ccccc3)c3ccccc3)[C@@H](O)[C@H]2O)c(=O)[nH]1`: the activity change, negative = inhibition result is “inactive”.

As for `N#C[C@H]1[C@@H](c2ccccc2/C=C/c2ccccc2)[C@@H](CO)N1S(=O)(=O)c1cccc(F)c1`, the activity change, negative = inhibition result is “inactive”.

`O=C(Nc1ccc(CN2CCS(=O)(=O)CC2)cc1)c1ccc(C(F)(F)F)cc1`: the activity change, negative = inhibition entry is “inactive”.

Consider `Cc1ccc(-n2nnnc2-c2cnn(-c3ccc(F)cc3)c2C(F)(F)F)cc1`, for which the activity change, negative = inhibition result is “inactive”.

For the molecule `Cc1cccc(C)c1NC(=O)CCCSc1nnc(-c2ccc(Cl)cc2)n1-c1ccccc1`, the activity change, negative = inhibition entry was “inactive”.

`Cn1c(SCc2nc(-c3ccc(Cl)cc3)no2)nnc1-c1cccs1`: the activity change, negative = inhibition entry was “inactive”.

On to `COc1ccc(-c2c(C)nn3c(C(F)(F)F)cc(C)nc23)cc1`, for which the activity change, negative = inhibition entry is “inactive”.

Regarding `O=C(CN1CCN(Cc2ccc(Cl)cc2)C1=O)NCCCN1CCN(c2ccc(F)cc2)CC1`, the activity change, negative = inhibition result is “inactive”.

Turning to `C[C@H]1CN([C@@H](C)CO)C(=O)c2cccc(NC(=O)C3CCCCC3)c2O[C@H]1CN(C)S(C)(=O)=O`, the activity change, negative = inhibition entry was “inactive”.

On to `COCC(=O)N(C)C[C@H]1Oc2ncc(Br)cc2C(=O)N([C@H](C)CO)C[C@H]1C`, for which the activity change, negative = inhibition entry was “inactive”.

Take `COc1ccccc1C#Cc1ccc([C@H]2[C@H](C#N)N(C(=O)C3CCCC3)[C@H]2CO)cc1`: the activity change, negative = inhibition entry was “inactive”.

As for `CCCNC(=O)N1[C@H](C#N)[C@H](c2ccc(-c3ccc(C(=O)N(C)C)cc3)cc2)[C@@H]1CO`, the activity change, negative = inhibition entry is “inactive”.

Regarding `N#C[C@@H]1[C@H](c2ccc(-c3cccc(F)c3)cc2)[C@H](CO)N1C(=O)c1cccnc1`, the activity change, negative = inhibition entry was “inactive”.

Turning to `CCCNC(=O)N1[C@H](C#N)[C@H](c2ccc(-c3cccc(OC)c3)cc2)[C@@H]1CO`, the activity change, negative = inhibition entry was “inactive”.

With `O=S(=O)(NCC[C@@H]1CC[C@@H](NS(=O)(=O)c2ccccc2Cl)[C@H](CO)O1)c1ccc(Cl)cc1`, the activity change, negative = inhibition entry was “inactive”.

In the case of `O=S(=O)(NCC[C@H]1CC[C@H](NS(=O)(=O)c2ccccc2Cl)[C@H](CO)O1)c1ccc(Cl)cc1`, the activity change, negative = inhibition entry is “inactive”.

For the molecule `COc1ccc(-c2nn(C)c(=O)c3ccccc23)cc1NC(=O)COc1ccccc1`, the activity change, negative = inhibition result is “inactive”.

Consider `COc1ccc(OCC(=O)Nc2cc(-c3nn(C)c(=O)c4ccccc34)ccc2OC)cc1`, for which the activity change, negative = inhibition result is “inactive”.

As to `COc1ccc(NS(=O)(=O)c2ccc3c(c2)OCCO3)cc1OC`, the activity change, negative = inhibition entry is “inactive”.

On to `COc1ccc(N2CCn3c2nc2c3c(=O)n(CCCc3ccccc3)c(=O)n2C)c(OC)c1`, for which the activity change, negative = inhibition result is “inactive”.

Turning to `CCOC(=O)C(C)Oc1cccc2c(=O)n(CC(=O)NCCc3ccc(OC)c(OC)c3)ccc12` (centres undefined), the activity change, negative = inhibition entry is “inactive”.

As for `O=C(CCN1CCCCC1)N[C@H]1CC[C@H](CCn2cc(-c3ccccc3)nn2)O[C@@H]1CO`, the activity change, negative = inhibition result was “inactive”.

In the case of `COc1ccc(-c2cn(CC[C@H]3CC[C@H](NS(=O)(=O)c4ccccc4C)[C@H](CO)O3)nn2)cc1`, the activity change, negative = inhibition result was “inactive”.

With `O=C(CCN1CCCCC1)N[C@@H]1CC[C@@H](CCn2cc(-c3ccccc3)nn2)O[C@@H]1CO`, the activity change, negative = inhibition result was “inactive”.

On to `O=C(Cc1ccncc1)N[C@H]1CC[C@@H](CCn2cc(-c3ccccc3F)nn2)O[C@@H]1CO`, for which the activity change, negative = inhibition entry was “inactive”.

Regarding `Cc1ccc(C2CC(=O)c3cnc(N4CCc5ccccc5C4)nc3C2)cc1` (centres undefined), the activity change, negative = inhibition entry was “inactive”.

Take `COc1ccccc1N/C(N)=N/c1nc(CSc2ccc(C)cc2)cc(=O)[nH]1`: the activity change, negative = inhibition result was “inactive”.

As to `COc1ccc(NC(=O)C2(C)CCN2Cc2ccccc2OC(F)F)cc1OC` (centres undefined), the activity change, negative = inhibition entry was “inactive”.

For the molecule `CCCc1cc(C(=O)NCc2ccc(OC)cc2)no1`, the activity change, negative = inhibition result is “inactive”.

On to `CCCCCCCCCCn1c2c(c(=N)c3c1CCC3)CCC2`, for which the activity change, negative = inhibition result is “inactive”.

Take `C[C@@H]1CN([C@@H](C)CO)C(=O)c2cc(NC(=O)c3ccncc3)ccc2O[C@@H]1CN(C)Cc1ccncc1`: the activity change, negative = inhibition entry was “inactive”.

In the case of `C[C@@H]1CN([C@@H](C)CO)C(=O)c2cc(NC(=O)c3ccncc3)ccc2O[C@H]1CN(C)Cc1ccncc1`, the activity change, negative = inhibition entry was “inactive”.

Consider `C[C@H](CO)N1C[C@H](C)[C@@H](CN(C)CC2CC2)Oc2ccc(NS(C)(=O)=O)cc2CC1=O`, for which the activity change, negative = inhibition entry was “inactive”.

In the case of `C[C@H](CO)N1C[C@H](C)[C@H](CN(C)Cc2ccccc2)Oc2c(NC(=O)Nc3ccc4c(c3)OCO4)cccc2C1=O`, the activity change, negative = inhibition entry was “inactive”.

As for `COc1ccc(NC(=O)CN2CCC(C(N)=O)(N3CCCCC3)CC2)cc1`, the activity change, negative = inhibition entry was “inactive”.

In the case of `CCc1ccc(C(=O)CN2C(=O)NC(C)(c3ccc(C)cc3)C2=O)cc1` (centres undefined), the activity change, negative = inhibition entry is “inactive”.

As for `C=CC[n+]1c(-c2ccc(OC)c(OC)c2)csc1NNC(=O)Nc1ccccc1`, the activity change, negative = inhibition result is “inactive”.

Consider `CC(=O)c1ccc([C@H]2C[C@@]34CN(C(=O)OC(C)(C)C)S(=O)(=O)[C@H]3C[C@H]2O4)cc1`, for which the activity change, negative = inhibition result is “inactive”.

For the molecule `CO[C@@H]1CN(C)C(=O)c2cc(NS(=O)(=O)c3ccc(C)cc3)ccc2OC[C@H](C)N(C(=O)NC(C)C)C[C@@H]1C`, the activity change, negative = inhibition entry is “inactive”.

Regarding `O=C(C[C@@H]1C[C@H]2c3cc(NC(=O)C4CCC4)ccc3O[C@H]2[C@H](CO)O1)NCC(F)(F)F`, the activity change, negative = inhibition result is “inactive”.

In the case of `COc1ccc(N2CCN(C(=O)C3CCC(Cn4c(=S)[nH]c5ccccc5c4=O)CC3)CC2)cc1` (centres undefined), the activity change, negative = inhibition entry is “inactive”.

In the case of `C[C@@H]1CN([C@H](C)CO)S(=O)(=O)c2ccc(C#Cc3cccc(F)c3)cc2O[C@@H]1CN(C)C(=O)CN1CCOCC1`, the activity change, negative = inhibition entry was “inactive”.

For the molecule `Cc1[nH]c2ccccc2c1/C=N\NC(=O)c1ccccc1Cl`, the activity change, negative = inhibition result is “inactive”.

In the case of `CCn1c(/C=C/N(C)c2ccccc2)[n+](CC)c2ccc(Cl)cc21`, the activity change, negative = inhibition entry is “inactive”.

Consider `Cc1nc2ccccc2c2oc(C(=O)NCc3ccc4c(c3)OCO4)cc12`, for which the activity change, negative = inhibition result is “inactive”.

Regarding `O=C(C[C@H]1C[C@H]2c3cc(NC(=O)C4CCC4)ccc3O[C@H]2[C@H](CO)O1)NCc1ccc2c(c1)OCO2`, the activity change, negative = inhibition entry was “inactive”.

`O=C(Nc1cc2c3c(c1)CC(=O)N3CCC2)c1ccc(Cl)cc1`: the activity change, negative = inhibition entry is “inactive”.

For the molecule `COC(=O)[C@]12CCCCC=C1N(Cc1ccco1)C(=O)[C@H](CC(=O)NCCc1ccccc1OC)C2`, the activity change, negative = inhibition entry was “inactive”.

As to `Cc1nn(C)c(Cl)c1NC(=O)OCc1ccc(Cl)cc1Cl`, the activity change, negative = inhibition entry was “inactive”.

Regarding `COc1ccc(CCNC(=O)COC(=O)c2cccn2C)cc1`, the activity change, negative = inhibition entry is “inactive”.

As to `O=C(Nc1cccn(Cc2c(Cl)cccc2Cl)c1=O)c1ccc(Cl)cc1`, the activity change, negative = inhibition entry is “inactive”.

As for `O=C(c1ccccc1F)N1CCN(Cc2cccc(Cl)c2)CC1`, the activity change, negative = inhibition entry is “inactive”.

`COc1ccccc1S(=O)(=O)Cc1ccc(C(=O)N2CCN(c3cccc(Cl)c3)CC2)o1`: the activity change, negative = inhibition entry is “inactive”.

Consider `CNC[C@H]1Oc2c(NC(=O)Nc3ccc4c(c3)OCO4)cccc2C(=O)N([C@H](C)CO)C[C@@H]1C`, for which the activity change, negative = inhibition result is “inactive”.

For `COC(=O)[C@H](Cc1ccccc1)NC(=O)Cn1cnc(C(=O)Nc2ccc(C)c(C)c2)n1`, the activity change, negative = inhibition result is “inactive”.

For the molecule `O=C(COc1ccc(-n2cnnn2)cc1)Nc1ccc(F)c(F)c1`, the activity change, negative = inhibition entry is “inactive”.

Take `Cc1ccc(NC(=O)c2ccc(OCC3CCCO3)cc2)cc1Cl` (centres undefined): the activity change, negative = inhibition entry is “inactive”.

On to `Cn1c(CN2CCCCC2)nc2cc(NC(=O)c3ccc(Cl)cc3)ccc21`, for which the activity change, negative = inhibition result is “inactive”.

For the molecule `CCOc1ccc(-c2cc(CCCC(=O)Nc3cccc(OC)c3)no2)cc1`, the activity change, negative = inhibition entry was “inactive”.

As for `O=C(Cc1ccc(Cl)cc1Cl)Nc1ccncc1`, the activity change, negative = inhibition result was “inactive”.

As for `C[C@@H]1CN([C@@H](C)CO)C(=O)c2cc(NS(=O)(=O)c3ccccc3)ccc2O[C@H]1CN(C)Cc1ccc(Oc2ccccc2)cc1`, the activity change, negative = inhibition result is “inactive”.
